For orientation: inhibition means the change of the read-out against control, counted positive when it falls.

The nature of this assay: growth inhibition of WT strain, primary screen, mitochondrial fusion inhibitor project, WT and mutant strains, chemical genetic (AID 1362). To be noted: mitochondrial fusion phenotypic screen, at 10 µM.
[1] abbreviates: WT strain, growth inhibition, stronger effect = higher value.

Screen size: about 190,000 compounds; about 4,000 (2.1%) were called active. Cut-off read from the data, not from the text of the source: active = inhibition above about 58%; inactive = the rest, inconclusive results apart; tested in S. cerevisiae. The entries come from a sample that favours actives as a whole.

As to `COc1ccccc1N1CCN(/N=C\C(Br)=C\c2ccccc2)CC1`, the inhibition under setting [1] was 15.4% (inactive) and the inhibition (mutant strain inhibition) is 14.3%.

Consider `C=CCn1c(CCc2ccc(OC(C)C)cc2)n[nH]c1=S`, for which the inhibition was -7.58% (inactive) under setting [1] and -5.68% (mutant strain inhibition).

`Cc1cc(C)n2nc(SCC(=O)NC(=O)NCc3ccco3)nc2n1`: the inhibition was 8.54% (inactive) under setting [1] and 10.4% (mutant strain inhibition).

With `CCCN(CC1COc2ccccc2O1)C(=S)Nc1ccc(C)cc1` (stereo unspecified), the inhibition is 65.7% (active) under setting [1] and 33.2% (mutant strain inhibition).

For the molecule `Cc1ccc(CNC(=O)c2cccnc2Cl)cc1`, the inhibition runs as follows: under setting [1], -14.3% (inactive); (mutant strain inhibition) -25.1%.

Consider `C/C(=N\NC(=S)NCc1ccccc1)c1ccc(Cl)cc1`, for which the inhibition is 31.1% (inactive) under setting [1] and 21.1% (mutant strain inhibition).

For the molecule `COc1cc(/C=C/C(=O)OCC(=O)Nc2cccc(Oc3ccccc3)c2)ccc1O`, the inhibition was 68.3% (active) under setting [1] and 29% (mutant strain inhibition).

`COc1ccc(Br)cc1CN(C)CC(=O)Nc1cc([N+](=O)[O-])ccc1OC`: the inhibition is -3.27% (inactive) under setting [1] and 14% (mutant strain inhibition).

Consider `CC(=O)n1cc([C@@H]2C=C(C(=O)N3CCN(Cc4ccc5c(c4)OCO5)CC3)O[C@H](OCc3ccc(CO)cc3)C2)c2ccccc21`, for which the inhibition by setting is: under setting [1], 1.15% (inactive); (mutant strain inhibition) 3.61%.

As for `NS(=O)(=O)c1ccc(CCNC(=O)c2ccc([N+](=O)[O-])cc2[N+](=O)[O-])cc1`, the inhibition was -6.04% (inactive) under setting [1] and -5.86% (mutant strain inhibition).

`O=C(CCCNS(=O)(=O)c1cccc2nsnc12)NCCN1CCN(c2ccccc2F)CC1`: the inhibition reads like this: under setting [1], -5.33% (inactive); (mutant strain inhibition) 6.35%.

As to `CCCCc1nc(NCc2ccccc2)c(C#N)c2c1CCCC2`, the inhibition runs as follows: under setting [1], -9.79% (inactive); (mutant strain inhibition) 2.15%.

Consider `CSC1=N/C(=C\c2ccc3c(c2)OCO3)C(=O)S1`, for which the inhibition is 6.07% (inactive) under setting [1] and -0.28% (mutant strain inhibition).

For the molecule `O=C(/C=C/c1ccc(F)cc1)NCCNC(=O)/C=C/c1ccc(F)cc1`, the inhibition under setting [1] is 8.8% (inactive) and the inhibition (mutant strain inhibition) stood at -17%.

On to `CCOC(=O)C1CCCN(C(=O)c2cccc(S(=O)(=O)N3CCOCC3)c2)C1` (stereo unspecified), for which the inhibition by setting is: under setting [1], -0.28% (inactive); (mutant strain inhibition) -18.7%.

For `Cc1cccc(N2CCN(C(=O)c3ccccc3NC(=O)C3CCCCC3C(=O)O)CC2)c1` (stereo unspecified), the inhibition reads like this: under setting [1], -3.08% (inactive); (mutant strain inhibition) -3.64%.

For the molecule `O=C(c1ccc(-c2ccccc2)cc1)C1CCCN(C(=O)c2cncs2)C1` (stereo unspecified), the inhibition is, setting by setting: under setting [1], -57.9% (inactive); (mutant strain inhibition) 9.01%.

As to `O=C1c2ccccc2NC(c2ccccc2O)N1NS(=O)(=O)c1ccccc1` (stereo unspecified), the inhibition is -6.26% (inactive) under setting [1] and -11.6% (mutant strain inhibition).

In the case of `COc1ccc(NS(=O)(=O)c2ccc(O)c(C(=O)OCC(=O)NC3CCCCC3)c2)cc1`, the inhibition is, setting by setting: under setting [1], -15% (inactive); (mutant strain inhibition) 17.3%.

With `O=S(=O)(c1ccc2c(c1)OCCO2)N1CCc2ccccc21`, the inhibition reads like this: under setting [1], -3.01% (inactive); (mutant strain inhibition) -8.75%.

With `Cc1ccccc1OCC(O)CN1CCN(c2ccccn2)CC1` (stereo unspecified), the inhibition runs as follows: under setting [1], 5.12% (inactive); (mutant strain inhibition) 6.35%.

As for `COCCn1c(CN(Cc2ccccc2)Cc2ccccc2)nc2c1c(=O)n(C)c(=O)n2C`, the inhibition is, setting by setting: under setting [1], 13% (inactive); (mutant strain inhibition) -1.28%.

For the molecule `Cc1ccccc1NC(=O)NC1(C(=O)N2CCCC2)CCCCC1`, the inhibition runs as follows: under setting [1], -9.64% (inactive); (mutant strain inhibition) 7.72%.

As to `COC(=O)C1=C(C)N(c2ccc(Br)cc2)C(=O)/C1=C\c1ccco1`, the inhibition is 13.1% (inactive) under setting [1] and 8.54% (mutant strain inhibition).

On to `Clc1cccc(-c2nc(NCC3CCCO3)c3ccccc3n2)c1` (stereo unspecified), for which the inhibition is, setting by setting: under setting [1], 74.2% (active); (mutant strain inhibition) 68.9%.

Consider `CSc1ccccc1NC(=O)CN(C)CC(=O)Nc1cccc(Br)c1`, for which the inhibition runs as follows: under setting [1], 21.6% (inactive); (mutant strain inhibition) -2.69%.

`Cc1cccc(NC(=O)c2sc(-c3ccccc3)nc2-c2ccc([N+](=O)[O-])cc2)c1`: the inhibition runs as follows: under setting [1], 2.52% (inactive); (mutant strain inhibition) -6.51%.

As to `S=C(NCCc1ccccc1)N1CCCCC1`, the inhibition is, setting by setting: under setting [1], 8.05% (inactive); (mutant strain inhibition) 12.7%.

On to `CCc1ccccc1NC(=O)c1cccs1`, for which the inhibition under setting [1] was 2.87% (inactive) and the inhibition (mutant strain inhibition) is -2.72%.

As for `C/C(=C\C(=O)c1ccccc1)Nc1cccc(O)c1`, the inhibition was 85.2% (active) under setting [1] and 17.2% (mutant strain inhibition).

`CCC(=O)c1ccc(OCC(O)Cn2nc(C)c(C(C)=O)c2C)cc1` (stereo unspecified): the inhibition is -6.24% (inactive) under setting [1] and -0.7% (mutant strain inhibition).

`CC(C)c1nc(CNC(=O)CC2C(=O)NCCN2Cc2ccoc2)cs1` (stereo unspecified): the inhibition is 1.8% (inactive) under setting [1] and 0.76% (mutant strain inhibition).

`Cc1ccc(/C=N/NC(=O)COc2ccccc2-c2ccccc2)cc1`: the inhibition under setting [1] was 93.7% (active) and the inhibition (mutant strain inhibition) was 20.8%.

`CC(=O)Nc1cccc(-c2nc3ccccc3s2)c1C`: the inhibition reads like this: under setting [1], -0.41% (inactive); (mutant strain inhibition) -5.28%.

For `CC(C(=O)NC1CCCC1)N(c1ccc(Oc2ccccc2)cc1)S(C)(=O)=O` (stereo unspecified), the inhibition by setting is: under setting [1], 20.8% (inactive); (mutant strain inhibition) 6.65%.

For `NS(=O)(=O)c1ccc(NC(=S)NC(=O)c2cccnc2)cc1`, the inhibition runs as follows: under setting [1], -6.97% (inactive); (mutant strain inhibition) -10.8%.

With `CC(=O)c1ccc(Oc2cc(C)nc(-n3nc(C)cc3C)n2)cc1`, the inhibition was -3.85% (inactive) under setting [1] and 8.66% (mutant strain inhibition).

As for `CCc1nc2ccccc2c(C(=O)NCc2ccc(OC)cc2)c1C`, the inhibition under setting [1] is -7.63% (inactive) and the inhibition (mutant strain inhibition) came out at -13.1%.

As for `Cc1ccc(CN(Cc2cccnc2)C(=S)Nc2cc(Cl)ccc2C)cc1`, the inhibition is, setting by setting: under setting [1], 65.8% (active); (mutant strain inhibition) 29.6%.

In the case of `COc1ccccc1NC(=S)N1CCN(C(c2ccccc2)c2ccccc2)CC1`, the inhibition was 58.8% (active) under setting [1] and 38.3% (mutant strain inhibition).

Regarding `Cc1c(C(=O)N2CCOCC2)[nH]c2ccc(OCc3ccccc3)cc12`, the inhibition under setting [1] is 14.8% (inactive) and the inhibition (mutant strain inhibition) was 11.7%.

As to `Cc1ccc2nc(-c3ccccc3)cc(C(=O)O)c2c1`, the inhibition is 3.84% (inactive) under setting [1] and 0.25% (mutant strain inhibition).

Consider `COc1cccc(-c2cc3nc4c(c(N5CCC6(CC5)OCCO6)n3n2)CCCC4)c1`, for which the inhibition is 69.6% (active) under setting [1] and 33.9% (mutant strain inhibition).

As for `CCN(CC)CCNc1nc(-c2ccc(OC(F)F)cc2)c(C)s1`, the inhibition reads like this: under setting [1], 14.9% (inactive); (mutant strain inhibition) -3.63%.

`CN1CCN(S(=O)(=O)c2cccc(C(=O)N3CCc4ccccc43)c2)CC1`: the inhibition was -3.09% (inactive) under setting [1] and -6.02% (mutant strain inhibition).

On to `CCOc1cc(N2CCOCC2)c(OCC)cc1NC(=O)C1=NN(c2cccc(C)c2)C(=O)CC1`, for which the inhibition reads like this: under setting [1], -2.98% (inactive); (mutant strain inhibition) 16.4%.

As for `Cc1ccc(Cl)c(NC(=O)CN2CCN(C=O)CC2)c1`, the inhibition runs as follows: under setting [1], -7.62% (inactive); (mutant strain inhibition) 12.5%.

As for `COc1ccc(NC(C)=O)cc1NC(=O)CN1CCN(C2c3ccccc3-c3ccccc32)CC1`, the inhibition under setting [1] is 60.1% (active) and the inhibition (mutant strain inhibition) was determined as 41.5%.

For `COC(=O)Cc1ccc(NC(=S)NCc2ccco2)cc1`, the inhibition reads like this: under setting [1], 6.76% (inactive); (mutant strain inhibition) 3.2%.

As to `CCOc1cccc(OCCCOc2cccc3cccnc23)c1`, the inhibition is 60.8% (active) under setting [1] and 26% (mutant strain inhibition).

As for `CCc1nnc(NS(=O)(=O)c2ccc(N=Cc3c(C)[nH]n(-c4ccc(C)cc4)c3=O)cc2)s1`, the inhibition was 40.8% (inactive) under setting [1] and 28.3% (mutant strain inhibition).

With `O=C(c1ccc2c(c1)OCO2)N1CCN(C(=O)c2ccco2)CC1`, the inhibition was -13.2% (inactive) under setting [1] and -33.3% (mutant strain inhibition).

As to `OC(COc1ccc(CN2CCSCC2)cc1)CN1CCCCC1` (stereo unspecified), the inhibition was -6.41% (inactive) under setting [1] and 3.34% (mutant strain inhibition).
